High-throughput results: PubChem BioAssay, several laboratories
PfHsp90 yeast 2 – growth inhibition of yeast expressing Plasmodium Hsp90. inhibition, % at 9.4 µM. hit rate 0.32% among 310,000. S. cerevisiae expressing PfHsp90, BacTiter-Glo ATP, 48 h; yeast lacking PDR1 and PDR3 efflux regulators;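 active = every replicate shows inhibition above about 80%, whatever the replicate mean, limit read from the data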;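 also: 0% = DMSO neutral controls and 100% = 20 µM radicicol positive controls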
tim10-1 inh – growth inhibitors of tim10-1 mutant yeast; AID 463190; S. cerevisiae tim10-1 ts strain growth, BacTiter-Glo, 24 h; hit rate 2.2% among 330,000; inhibition, % at 20 µM;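 active = inhibition of at least 40%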;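 also: mutant grown at 25 °C; 0% = DMSO wells with yeast and 100% = wells holding no yeast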
SKKanGAS inh – blocks kanamycin growth of S. pyogenes SKKanGAS strain. BacTiter-Glo, 6 h. inhibition, % at 7.5 µM. AID 1662. hit rate 1.3% among 300,000;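 active = mean replicate score, as percent of positive control median, at least 50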;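 also: strain carries kanamycin resistance gene driven by streptokinase promoter and grows in 40 µg/ml kanamycin; loss of luminescence reflects streptokinase promoter inhibition or plain growth inhibition; 0% = median of DMSO wells and 100% = positive control at its reference dose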
TIM10 inh – TIM10 yeast growth inhibition; S. cerevisiae TIM10 strain growth, BacTiter-Glo luminescence, 24 h; inhibition, % at 10 µM; hit rate 1.4% among 330,000; AID 463195;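 active = inhibition of 40% or more at the single tested concentration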;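 also: wild-type TIM10 isogenic control strain grown at permissive 25 °C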
NALP1 inh – NALP1 inhibition | S. cerevisiae NALP1/ASC/caspase-1 growth, X-gal OD620, 72 h | inhibition, % at 10 µM | hit rate 0.61% among 280,000 | AID 2071; in the data active = inhibition mostly above about 24%, no sharp cut-off; inactive = mostly below about 32%
tim23-1 inh – inhibits growth of tim23-1 mutant yeast; S. cerevisiae tim23-1 growth, BacTiter-Glo luminescence, 24 h; inhibition, % at 20 µM; hit rate 1.3% among 330,000;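 active = growth inhibition of the mutant yeast at or above 50%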;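 also: temperature-sensitive mutant grown at 25 °C; plate controls were DMSO-treated mutant yeast for no effect and medium wells lacking yeast for full effect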
An asterisk follows results filed as active; i = inactive; . = not tested or not shown; ! = not confirmed by another sample. This is a sample that favours compounds with a hit; in the whole collection about 4.8% have one here.

SMILES | PfHsp90 yeast 2 | tim10-1 inh | SKKanGAS inh | TIM10 inh | NALP1 inh | tim23-1 inh
O=C(Nc1ccc(C(=O)N2CCCC2)cc1)c1ccc2c(c1)OCO2 | -6.6 | 20.1 | 2.6 | -1.8 | -4.8 | 9.2
Cc1ccc(NC(=O)CN2C(=O)S/C(=C\c3ccc(-c4cccc(C(=O)O)c4C)o3)C2=O)cc1 | . | 16.5 | 53.4* | 17.6 | -2.1 | 4.7
c1ccc(OCc2nc3c4c(ncn3n2)-c2ccccc2CC42CCCC2)cc1 | -7.2 | -16.9 | 52.2* | -26.4 | 20.5 | -6.0
O=C(CSc1nc(=O)n2ccccc2n1)NC1CCCCC1 | 7.9 | 16.7 | -7.5 | 2.3 | . | 1.4
O=[N+]([O-])c1cc(Cc2ccccc2)cc(C=Nc2ccc(N3CCOCC3)cc2)c1O | 106.1* | . | 11.0 | . | 58.7 | .
O=C(NC(CO)C(O)c1ccc([N+](=O)[O-])cc1)C(Cl)Cl (stereo not drawn) | -6.9 | 2.8 | 103.6* | -1.8 | 5.0 | 5.1
Cc1cc2nc(-c3ccc(SCC(=O)N4CCc5ccccc54)nc3)[nH]c2cc1C | 12.5 | 3.7 | 27.2 | 18.9 | 23.7* | 24.2
CC(Oc1ccc(F)cc1)c1nnc(SCC(=O)N(c2ccccc2)C2CCS(=O)(=O)C2)o1 (stereo not drawn) | 3.7 | 16.2 | . | 2.5 | . | 2.9
Cc1ccc(-n2ncc3c2CCCC3NC(=O)c2ccccc2N2CCOCC2)cc1C (stereo not drawn) | 114.0* | 36.8 | -2.0 | -13.7 | 13.7 | 13.7
NS(=O)(=O)c1ccc(NC(=S)NC(=O)c2ccco2)cc1 | -73.9 | 7.9 | -1.0 | 16.3 | 41.2*! | 10.6
CC1CN(C)C(C)c2c1oc1ccc(N)cc21 (stereo not drawn) | . | 1.1 | 5.9 | 0.3 | -3.5 | 8.6
CCN(CC)CCn1c(SCC(=O)Nc2ccc(F)cc2)nc2c(sc3ccccc32)c1=O | . | 8.2 | 10.1 | 23.6 | 1.8 | 18.7
Cn1c(CCN2CCCCC2)nc2cc(NS(=O)(=O)c3ccc(F)cc3)ccc21 | . | 22.5 | 1.0 | -16.5 | 8.9 | 3.5
CC(NC(=S)N1CCN(c2ccccc2)CC1)c1ccccc1 (stereo not drawn) | 9.9 | 2.4 | -1.0 | 5.4 | . | 1.2
O=c1c2ccccc2nc2n1C(CSc1ccc(Br)cc1)CN2 (stereo not drawn) | -36.8 | -21.5 | -14.3 | -12.9 | 30.9* | -4.1
CC(C)(C)c1ccc(Cn2ccc(-c3ccc4c(c3)OCO4)n2)cc1 | 0.0 | 38.1 | 53.1* | 31.4 | -61.5 | 21.7
COc1cccc(/C=N/NC(=O)c2ccoc2C)c1 | -0.5 | -9.9 | -1.1 | 14.8 | 35.5* | 16.1
O=C(c1cc2cc(Cl)ccc2o1)N1CCCC1 | 0.3 | -18.1 | -2.2 | -18.5 | 35.2* | 17.3
O=C(c1ccco1)N1CCN(C(=O)c2cccc3c2C(=O)N(Cc2cccnc2)C3)CC1 | -15.9 | 8.8 | -0.2 | 3.0 | 35.8* | 10.2
CN(Cc1ccccc1)CC(O)COc1ccc(CNCCc2ccncc2)cc1 (stereo not drawn) | -5.2 | -25.2 | 0.5 | -22.7 | -8.1 | -62.1
CC(C)c1cccc(C(C)C)c1NC(=O)CN1C(=O)NC2(CCCC2)C1=O | -2.9 | -11.7 | 0.6 | 9.0 | 23.0 | 4.6
CCCc1c(C(=O)OCC)[nH]c2c1C(=O)CCC2 | 3.7 | 1.3 | -15.7 | -1.9 | 43.2* | -1.5
Cc1cccc(C)c1OCCn1nnc2ccccc21 | 11.6 | 7.3 | 0.9 | 6.8 | 12.4 | 26.6
CSc1ccc(CN2CCC(C(=O)NCc3ccc(C)cc3)CC2)cc1 | -48.8 | -56.0 | -10.1 | -42.5 | 25.0* | -1.1
COc1ccc(Br)cc1/C=N/NC(=O)c1ccco1 | 29.1 | 5.6 | -0.8 | 23.0 | -0.6 | 24.0
SMILES | PfHsp90 yeast 2 | tim10-1 inh | SKKanGAS inh | TIM10 inh | NALP1 inh | tim23-1 inh
Nc1nc(Nc2ccccc2)nc(NC2CCCCC2)c1[N+](=O)[O-] | -24.3 | 9.1 | 79.2* | 12.6 | 21.2 | 38.6
N#Cc1c(-c2ccco2)cc(C2CC2)nc1N | -32.9 | 20.5 | 1.3 | 18.9 | 0.4 | 24.5
CN1CCN(CCc2nc3cc(NC(=O)COc4ccc([N+](=O)[O-])cc4)ccc3n2C)CC1 | -23.4 | -0.6 | -2.0 | -14.0 | -2.8 | -22.0
CC1(c2nnc(Cc3ccccc3)o2)CC(c2cccc([N+](=O)[O-])c2)=NO1 (stereo not drawn) | 6.0 | 0.9 | -3.6 | 4.8 | . | 13.3
Cc1cc(/C=C2\SC(=Nc3ccccc3)NC2=O)c(C)n1-c1ccc(S(N)(=O)=O)cc1 | -16.7 | 21.5 | 72.2* | 11.3 | 10.3 | 6.6
Cc1ccc(NC(=O)CCS(=O)(=O)c2cccc3nonc23)cc1 | -3.1 | 10.5 | 1.4 | -17.6 | 6.7 | 18.2
O=C(COc1ccc([N+](=O)[O-])cc1)NNC(=S)NC(=O)c1ccc(Br)cc1 | -20.0 | -7.1 | 55.2* | 15.1 | 1.3 | 7.2
CCn1cc(S(=O)(=O)Nc2cccnc2)cn1 | 7.4 | 4.8 | -6.3 | -8.3 | 5.8 | 7.0
O=[N+]([O-])c1ccccc1-c1cc(-c2cc(Cl)ccc2O)n[nH]1 | 58.4 | . | 13.4 | . | 13.7 | .
CC(C)c1ccccc1OCC(=O)NN1C(=O)c2ccccc2C1=O | -12.6 | 12.6 | 6.3 | 9.2 | 42.3* | 27.4
COC(=O)c1sc(S(=O)(=O)NC(C)C(=O)O)c(C(=O)OC)c1C (stereo not drawn) | -26.6 | 1.4 | -0.8 | 3.3 | 0.2 | 4.1
O=C(CCSc1nnc(-c2ccncc2)o1)Nc1ccc(Cl)cc1 | 96.4* | -22.7 | -1.6 | -59.7 | 16.2 | i
CCOC(=O)CNC(=O)CSc1nc2sc(C)c(C)c2c(=O)n1C | 0.2 | 12.4 | 6.4 | 10.6 | -23.8 | 11.0
COC(=O)CC1C(=O)NCCN1C(=O)CSc1nc2ccccc2c(=O)n1CC(C)C (stereo not drawn) | . | 3.2 | -1.6 | 8.0 | 33.9* | -4.0
CCOc1ccccc1N1CCN(S(=O)(=O)c2ccc(F)c(F)c2)CC1 | -12.1 | 19.5 | -2.6 | 2.1 | 40.0* | 12.9
COc1ccc(COc2ccsc2C(=O)Nc2ccc(Cl)cc2)cc1 | 0.0 | 4.8 | -1.4 | -0.4 | 38.6 | 1.8
COc1ccc2nc(Nc3nc(C)c(C(C)=O)s3)sc2c1 | -15.7 | 18.1 | 56.4* | 28.3 | -6.5 | 19.5
Fc1ccc(-[n+]2nc(Nc3ccccc3)sc2-c2c(Cl)cccc2Cl)cc1 | 3.0 | 29.9 | -2.3 | 22.4 | 24.6 | 32.8
CCn1c(Cc2ccc(OC)cc2)nnc1SCc1nc2ccccc2c(=O)[nH]1 | -17.9 | 13.1 | -3.4 | 17.9 | -14.6 | -1.3
C/C(=N\N1CCN(c2ccc(Cl)cc2)CC1)c1ccco1 | 5.5 | 8.0 | -2.3 | 6.2 | 45.2 | 22.5
COCC(=O)Nc1nc2ccccc2s1 | -19.6 | -12.8 | 5.4 | 1.3 | 9.2 | 5.1
CC(NC(=S)NC1CCCCC1)c1ccc(C(C)(C)C)cc1 (stereo not drawn) | -30.6 | 35.2 | 55.6* | 16.2 | 20.2 | 32.8
Cc1cccc(NC(=O)C(=O)NNC(=O)c2ccc(C(C)(C)C)cc2)c1 | -32.0 | -75.1 | 85.1* | -31.1 | 3.6 | -41.6
COC(=O)c1cc(NC(=O)c2ccccc2)c(=O)oc1C/C=N\OCc1ccc(Cl)cc1Cl | -11.6 | 31.6 | 13.0 | 14.8 | 42.5* | 29.6
O=C(Nc1nccs1)c1sc2ccccc2c1Cl | -5.6 | 23.8 | 49.6* | 24.8 | 51.6 | 19.2
